According to PubChem BioAssay (EPA / NIEHS):
Active and inactive are the calls of the source. Rule for the calls: active = hit-call score of the fitted dose curve at least 0.9, where 1 is the maximum; inactive = score below 0.9.

Experiment: CCTE_Shafer_MEA_acute_burst_duration_mean: CCTE's Neural Acute Assay for Mean Burst Duration, Shafer Lab (AID 2284014)
Method: CCTE_Shafer_MEA_acute assay is conducted using Axion Biosystems 48 well microelectrode array (MEA) plates and Maestro recording system. Each well of the MEA plate contains a grid of 16 microelectrodes embedded in the culture surface. Electrically active cells, such as neurons, can be cultured over the electrodes, and electrical activity in these cells can be recorded extracellularly. The spontaneous firing of neurons is captured from each electrode on a microsecond timescale providing both temporally and spatially precise data. […] The CCTE_Shafer_MEA_acute assay uses primary cultures of rat cortical neurons. As these cultures mature over time, neural networks develop functional activity and form cohesive networks in which electrical activity can be highly coordinated. Baseline 40-minute recordings are made on days post-plating 13 or 15, followed by a secondary 40-minute recording after chemical exposure.CCTE_Shafer_MEA_acute_burst_duration_mean is a component of the CCTE_Shafer_MEA_acute assay. It measures the average time from the first spike (action potential firing) to the last spike in a single-electrode burst (temporally-clustered group of spikes) during a recording in a microelectrode array (MEA) using Axion Biosystems Maestro 768 channel amplifier with the AxIS adaptive spike detector. The recordings before and after chemical treatment are used to calculate a percent change in the mean burst duration in each well.Data from the assay component CCTE_Shafer_MEA_acute_burst_duration_mean was analyzed into 1 assay endpoint. This assay endpoint, CCTE_Shafer_MEA_acute_burst_duration_mean, was analyzed in the negative analysis fitting direction relative to DMSO as the negative control and baseline of activity. Using a type of functional reporter, gain or loss-of-signal activity can be used to understand electrical activity.
Spontaneous activity in the cortical cultures was recorded using an Axion Biosystems Maestro 768 channel amplifier and Axion Integrated Studios (AxIS) v1.8 (or later) software. The amplifier recorded from all channels simultaneously (gain = 1200 x; sampling rate = 12.5 kHz/channel): raw signals were filtered with a Butterworth band-pass filter (300-5000 Hz), which filters out slower local field potentials leaving only fast potentials, i.e., "spikes", arising from extracellular currents associated with action potentials (Pine 2006; Wheeler and Nam 2011). On-line spike detection of filtered signals was conducted with the AxIS adaptive spike detector, using a threshold of 8x the root mean squared (rms) noise on each channel. Any electrodes with rms noise levels greater than 5 uV were grounded (e.g., no data were recorded). Once grounded, an electrode was grounded for the duration of the experiment. All recordings were conducted at 37 C. Wells were deemed usable if on the day of the exposure >/= 10 electrodes were active (defined as >/= 5 spikes/min). On DIV 13 or 15, a minimum of three wells from one cortical culture preparation were treated with each compound (0.03-40 uM). Prior to recording baseline activity, each mwMEA plate was placed in the Maestro at 37 C and allowed to sit for 20 min while firing rates stabilized. Baseline activity (40 min) was recorded before the addition of each compound. An additional 40 min of spontaneous activity was recorded in the presence of each compound. Changes in network parameters relative to baseline were assessed following compound treatment.

Structure (SMILES) | outcome | AC50
C=CCOC(=O)c1ccccc1C(=O)OCC=C | inactive | 
Cc1ccc(C)c(O)c1C | inactive | 
NCC1(Cc2noc(=O)[nH]2)CCCCC1 | inactive | 
NS(=O)(=O)c1cc2c(cc1Cl)NCNS2(=O)=O | inactive | 
CCCc1cc(=O)[nH]c(=S)[nH]1 | inactive | 
CCCCCCCCCCO | inactive | 
Nc1ccccc1N | inactive | 
CC(=O)C(C)=CC1C(C)=CCCC1(C)C (configuration not stated) | inactive | 
COc1ccc(S(=O)(=O)N2C(=O)[C@@](c3ccccc3OC)(N3C[C@H](O)C[C@H]3C(=O)N(C)C)c3cc(Cl)ccc32)c(OC)c1 | inactive | 
CC(C)(C)c1cc(O)c(C(C)(C)C)cc1O |  | 29.4 µM (active)
Nc1ccc2c(c1)C(=O)c1ccccc1C2=O | inactive | 
Nc1nc(N)c2nc(CNc3ccc(C(=O)N[C@@H](CCC(=O)O)C(=O)O)cc3)cnc2n1 | inactive | 
c1cc(-c2ccncc2)ccn1 | inactive | 
CCCCCCCCCCCCCCCCCC(=O)O | inactive | 
CCOC(=O)C(C)(C)Oc1ccc(Cl)cc1 | inactive | 
C=CCc1ccc(O)c(OC)c1 | inactive | 
Cc1ccc2ncccc2c1 | inactive | 
Cc1ccc(C(C)C)c(O)c1 | inactive | 
CC(=O)Oc1ccccc1C(=O)O | inactive | 
FC(F)(F)C(F)(F)C(F)(F)C(F)(F)C(F)(F)C(F)(F)CCI | inactive | 
O=C(O)CCCCC(=O)O | inactive | 
COc1ccc2c(c1)c(CC(=O)O)c(C)n2C(=O)c1ccc(Cl)cc1 | inactive | 
CNCc1cc(F)ccc1Oc1ccc(Cl)c(Cl)c1 |  | 33.5 µM (active)
CN1CCCC1=O | inactive | 
C[Si]1(C)O[Si](C)(C)O[Si](C)(C)O[Si](C)(C)O1 | inactive | 
CN[C@H]1CC[C@@H](c2ccc(Cl)c(Cl)c2)c2ccc(S(N)(=O)=O)cc21 | inactive | 
Clc1cc(Cl)c(Cl)cc1Cl | inactive | 
